Holding throughout (test): DAPPL (digital affinity profiling via proximity ligation, sequencing); 10 mM Tris-HCl pH 7.5, 50 mM NaCl, 1 mM DTT, 4% glycerol, room temperature, 30 min; GST-TFs on glutathione beads, 16-mer random dsDNA library, 0.1% formaldehyde crosslink after washing; high values mean tight binding
What all share (details): protein: recombinant; tags: N-terminal GST; dsDNA, one strand shown

One experiment concerns the target T1, FLI1 (Homo sapiens, UniProt Q01543 1-452).
T1 sequence: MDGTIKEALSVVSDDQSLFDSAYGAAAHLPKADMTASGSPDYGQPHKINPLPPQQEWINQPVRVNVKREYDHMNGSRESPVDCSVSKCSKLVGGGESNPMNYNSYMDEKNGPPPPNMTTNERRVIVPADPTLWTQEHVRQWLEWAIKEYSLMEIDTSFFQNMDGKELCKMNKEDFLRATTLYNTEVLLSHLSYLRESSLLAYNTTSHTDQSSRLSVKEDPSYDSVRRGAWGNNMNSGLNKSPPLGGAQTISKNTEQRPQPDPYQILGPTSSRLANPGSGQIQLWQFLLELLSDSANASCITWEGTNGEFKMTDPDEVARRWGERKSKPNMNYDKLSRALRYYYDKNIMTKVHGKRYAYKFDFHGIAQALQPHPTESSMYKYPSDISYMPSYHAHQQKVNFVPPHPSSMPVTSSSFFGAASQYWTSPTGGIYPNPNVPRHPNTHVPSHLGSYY
The method, boiled down: (§1)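 Binding signal is given per hexamer as its read frequency for a factor divided by its frequency in the tag-only sample. GST-fused human transcription factors were expressed in yeast, captured on glutathione beads, barcoded with DNA and pooled with that sample, then incubated with 200 nmole of a 16-mer random double-stranded DNA library in Tris/NaCl/DTT/glycerol buffer for 30 min at room temperature. The pools were then washed, crosslinked, proximity-ligated, amplified by PCR and sequenced on an Illumina NextSeq500.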

The target in a further experiment is T2, ELK1 (Homo sapiens, UniProt P19419 1-428).
T2 sequence: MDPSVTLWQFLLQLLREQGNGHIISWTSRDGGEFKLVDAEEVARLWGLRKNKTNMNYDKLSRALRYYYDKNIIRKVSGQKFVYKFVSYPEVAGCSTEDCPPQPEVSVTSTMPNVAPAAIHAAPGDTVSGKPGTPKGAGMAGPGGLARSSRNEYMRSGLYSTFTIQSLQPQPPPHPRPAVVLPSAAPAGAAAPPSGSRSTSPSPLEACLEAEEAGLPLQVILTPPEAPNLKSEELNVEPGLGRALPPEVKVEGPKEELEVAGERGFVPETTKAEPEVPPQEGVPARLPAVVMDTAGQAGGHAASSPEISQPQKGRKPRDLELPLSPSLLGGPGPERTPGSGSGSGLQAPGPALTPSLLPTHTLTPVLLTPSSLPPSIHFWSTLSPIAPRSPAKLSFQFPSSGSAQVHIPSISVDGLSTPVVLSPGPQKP
The method, boiled down:
as §1

The next experiment has as its target T3, GABPA (Homo sapiens, UniProt Q06546 1-454).
T3 sequence: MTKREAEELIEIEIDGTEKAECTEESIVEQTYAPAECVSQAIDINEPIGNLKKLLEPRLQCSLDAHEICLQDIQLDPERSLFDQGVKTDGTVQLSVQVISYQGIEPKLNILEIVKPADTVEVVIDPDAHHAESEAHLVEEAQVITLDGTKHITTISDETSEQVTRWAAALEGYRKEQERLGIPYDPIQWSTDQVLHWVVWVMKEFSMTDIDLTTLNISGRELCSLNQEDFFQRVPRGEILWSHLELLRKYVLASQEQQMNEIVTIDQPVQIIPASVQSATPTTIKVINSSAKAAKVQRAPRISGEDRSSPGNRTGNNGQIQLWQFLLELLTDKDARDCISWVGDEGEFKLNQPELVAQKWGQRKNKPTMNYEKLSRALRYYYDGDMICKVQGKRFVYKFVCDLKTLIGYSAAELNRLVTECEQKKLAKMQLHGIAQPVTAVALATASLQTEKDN
The method, boiled down:
as §1

In another experiment the target is T4, ERG (Homo sapiens, UniProt P11308 1-479).
T4 sequence: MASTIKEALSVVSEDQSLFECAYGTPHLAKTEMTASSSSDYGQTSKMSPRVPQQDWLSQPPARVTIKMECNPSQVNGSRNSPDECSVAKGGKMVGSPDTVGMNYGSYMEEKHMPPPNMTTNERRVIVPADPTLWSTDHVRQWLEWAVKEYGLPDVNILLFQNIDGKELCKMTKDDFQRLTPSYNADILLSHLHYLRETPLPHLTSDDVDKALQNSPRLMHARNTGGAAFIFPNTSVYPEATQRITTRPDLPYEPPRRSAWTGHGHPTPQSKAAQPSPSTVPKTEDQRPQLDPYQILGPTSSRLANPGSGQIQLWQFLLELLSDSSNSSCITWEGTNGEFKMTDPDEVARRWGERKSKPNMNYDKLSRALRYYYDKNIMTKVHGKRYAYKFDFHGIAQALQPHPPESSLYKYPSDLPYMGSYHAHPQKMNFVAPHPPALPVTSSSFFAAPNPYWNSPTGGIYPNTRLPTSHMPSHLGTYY
Summed up: as §1

A further experiment concerns the target ELF1 (Homo sapiens, UniProt P32519 1-619). The method, boiled down:
as §1

The target in a further experiment is T5, EHF (Homo sapiens, UniProt Q9NZC4 1-300).
T5 sequence: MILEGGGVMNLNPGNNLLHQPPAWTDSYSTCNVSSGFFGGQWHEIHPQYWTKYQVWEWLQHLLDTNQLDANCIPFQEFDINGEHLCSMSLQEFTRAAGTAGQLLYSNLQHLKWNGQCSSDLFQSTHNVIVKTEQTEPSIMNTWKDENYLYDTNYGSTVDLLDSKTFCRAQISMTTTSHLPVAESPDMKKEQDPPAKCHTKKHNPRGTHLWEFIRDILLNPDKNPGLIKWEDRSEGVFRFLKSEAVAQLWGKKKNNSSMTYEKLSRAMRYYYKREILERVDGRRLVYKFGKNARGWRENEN
Summed up: as §1

The target in a further experiment is SPI1 (Homo sapiens, UniProt P17947 1-270). The method, boiled down:
as §1

For a further experiment, the target named is SPIB (Homo sapiens, UniProt Q01892 1-262). Summed up: as §1
For another experiment, the target named is T6, ELK3 (Homo sapiens, UniProt P41970 1-407).
T6 sequence: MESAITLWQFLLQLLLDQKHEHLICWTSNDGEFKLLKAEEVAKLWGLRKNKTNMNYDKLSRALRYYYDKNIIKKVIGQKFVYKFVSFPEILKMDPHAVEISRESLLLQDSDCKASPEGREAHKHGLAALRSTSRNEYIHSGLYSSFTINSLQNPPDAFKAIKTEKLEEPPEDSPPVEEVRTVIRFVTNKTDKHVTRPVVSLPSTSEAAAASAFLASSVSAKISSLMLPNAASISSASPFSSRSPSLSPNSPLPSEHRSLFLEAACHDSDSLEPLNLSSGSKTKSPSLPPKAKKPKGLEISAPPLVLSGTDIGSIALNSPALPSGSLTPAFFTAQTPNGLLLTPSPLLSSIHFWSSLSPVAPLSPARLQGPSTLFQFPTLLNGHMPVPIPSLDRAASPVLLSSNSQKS
Summed up: as §1

Results on 8 sequences are retold here after article PMC7862700, “An all-to-all approach to the identification of sequence-specific readers for epigenetic DNA modifications on cytosine”.

Chain of ELF1 (P32519 whole entry): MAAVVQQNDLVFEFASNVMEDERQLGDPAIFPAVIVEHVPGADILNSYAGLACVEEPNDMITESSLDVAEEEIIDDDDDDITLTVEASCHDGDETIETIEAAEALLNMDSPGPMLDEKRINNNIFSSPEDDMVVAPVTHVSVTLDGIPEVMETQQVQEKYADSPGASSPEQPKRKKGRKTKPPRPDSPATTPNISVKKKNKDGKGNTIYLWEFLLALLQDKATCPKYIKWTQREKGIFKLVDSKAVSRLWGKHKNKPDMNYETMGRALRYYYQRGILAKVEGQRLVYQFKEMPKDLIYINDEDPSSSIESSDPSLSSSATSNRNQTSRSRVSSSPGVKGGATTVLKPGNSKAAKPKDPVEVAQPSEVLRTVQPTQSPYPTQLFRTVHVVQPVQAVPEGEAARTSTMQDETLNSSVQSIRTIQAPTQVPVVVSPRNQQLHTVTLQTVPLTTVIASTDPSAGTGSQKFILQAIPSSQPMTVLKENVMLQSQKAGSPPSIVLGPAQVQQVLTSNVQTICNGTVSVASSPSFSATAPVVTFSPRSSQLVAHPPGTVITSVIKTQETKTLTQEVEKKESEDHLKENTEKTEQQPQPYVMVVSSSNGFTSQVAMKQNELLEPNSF
Chain of SPIB (Q01892 whole entry): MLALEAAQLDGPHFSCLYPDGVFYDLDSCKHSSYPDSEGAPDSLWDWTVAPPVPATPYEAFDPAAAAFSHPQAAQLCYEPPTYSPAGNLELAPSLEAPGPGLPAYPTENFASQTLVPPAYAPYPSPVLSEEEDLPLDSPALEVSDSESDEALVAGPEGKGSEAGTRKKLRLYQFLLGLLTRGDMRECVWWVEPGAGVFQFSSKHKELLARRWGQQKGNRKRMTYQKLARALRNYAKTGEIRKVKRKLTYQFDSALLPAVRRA

For CTTCAC, the binding signal with FLI1 was 1.47 fold enrichment (6-mer frequency, TF over GST control); in the experiment with ELK1, 1.42 fold enrichment (6-mer frequency, TF over GST control); with GABPA, 1.38 fold enrichment (6-mer frequency, TF over GST control); with ERG, 1.45 fold enrichment (6-mer frequency, TF over GST control); in the experiment with ELF1, 1.45 fold enrichment (6-mer frequency, TF over GST control); with EHF, 1.41 fold enrichment (6-mer frequency, TF over GST control). Also, the binding signal with SPI1 was 1.37 fold enrichment (6-mer frequency, TF over GST control); with SPIB it was 1.41 fold enrichment (6-mer frequency, TF over GST control); in the experiment with ELK3 it was 1.38 fold enrichment (6-mer frequency, TF over GST control).

As to CTGCGC, the binding signal with FLI1 is 1.18 fold enrichment (6-mer frequency, TF over GST control); with ELK1, 1.4 fold enrichment (6-mer frequency, TF over GST control); in the experiment with GABPA it was 1.34 fold enrichment (6-mer frequency, TF over GST control); with ERG, 1.37 fold enrichment (6-mer frequency, TF over GST control); with ELF1 it was 1.45 fold enrichment (6-mer frequency, TF over GST control); in the experiment with EHF, 1.4 fold enrichment (6-mer frequency, TF over GST control). Besides, the binding signal with SPI1 is 1.31 fold enrichment (6-mer frequency, TF over GST control); with SPIB, 1.34 fold enrichment (6-mer frequency, TF over GST control); in the experiment with ELK3 it was 1.22 fold enrichment (6-mer frequency, TF over GST control).

As for AAACAC, the binding signal with FLI1 was 1.25 fold enrichment (6-mer frequency, TF over GST control); with ELK1 it was 1.33 fold enrichment (6-mer frequency, TF over GST control); with GABPA, 1.24 fold enrichment (6-mer frequency, TF over GST control); with ERG it was 1.33 fold enrichment (6-mer frequency, TF over GST control); with ELF1 it was 1.31 fold enrichment (6-mer frequency, TF over GST control); in the experiment with EHF it was 1.35 fold enrichment (6-mer frequency, TF over GST control). The binding signal was 1.3 fold enrichment (6-mer frequency, TF over GST control) with SPI1; 1.27 fold enrichment (6-mer frequency, TF over GST control) with SPIB; 1.24 fold enrichment (6-mer frequency, TF over GST control) with ELK3.

Consider TCTAGT, for which the binding signal was 1.05 fold enrichment (6-mer frequency, TF over GST control) in the experiment with FLI1; 1.12 fold enrichment (6-mer frequency, TF over GST control) with ELK1; 1.17 fold enrichment (6-mer frequency, TF over GST control) in the experiment with GABPA; 1.1 fold enrichment (6-mer frequency, TF over GST control) in the experiment with ERG; 1.12 fold enrichment (6-mer frequency, TF over GST control) with ELF1; 1.08 fold enrichment (6-mer frequency, TF over GST control) with EHF. The binding signal is 1.03 fold enrichment (6-mer frequency, TF over GST control) in the experiment with SPI1; 1.08 fold enrichment (6-mer frequency, TF over GST control) with SPIB; 1.05 fold enrichment (6-mer frequency, TF over GST control) with ELK3.

Regarding CTCATT, the binding signal was 1.45 fold enrichment (6-mer frequency, TF over GST control) in the experiment with FLI1; 1.32 fold enrichment (6-mer frequency, TF over GST control) with ELK1; 1.44 fold enrichment (6-mer frequency, TF over GST control) in the experiment with GABPA; 1.38 fold enrichment (6-mer frequency, TF over GST control) in the experiment with ERG; 1.55 fold enrichment (6-mer frequency, TF over GST control) with ELF1; 1.57 fold enrichment (6-mer frequency, TF over GST control) in the experiment with EHF. Moreover, the binding signal was 1.82 fold enrichment (6-mer frequency, TF over GST control) in the experiment with SPI1; 1.61 fold enrichment (6-mer frequency, TF over GST control) in the experiment with SPIB; 1.12 fold enrichment (6-mer frequency, TF over GST control) in the experiment with ELK3.

Regarding CTAATC, the binding signal was 1.32 fold enrichment (6-mer frequency, TF over GST control) with FLI1; 1.39 fold enrichment (6-mer frequency, TF over GST control) in the experiment with ELK1; 1.34 fold enrichment (6-mer frequency, TF over GST control) with GABPA; 1.32 fold enrichment (6-mer frequency, TF over GST control) in the experiment with ERG; 1.32 fold enrichment (6-mer frequency, TF over GST control) with ELF1; 1.35 fold enrichment (6-mer frequency, TF over GST control) in the experiment with EHF. In addition, the binding signal with SPI1 is 1.26 fold enrichment (6-mer frequency, TF over GST control); with SPIB, 1.45 fold enrichment (6-mer frequency, TF over GST control); with ELK3 it was 1.44 fold enrichment (6-mer frequency, TF over GST control).

With TTGTTT, the binding signal with FLI1 is 1.46 fold enrichment (6-mer frequency, TF over GST control); in the experiment with ELK1 it was 1.45 fold enrichment (6-mer frequency, TF over GST control); with GABPA it was 1.36 fold enrichment (6-mer frequency, TF over GST control); with ERG, 1.6 fold enrichment (6-mer frequency, TF over GST control); in the experiment with ELF1 it was 1.37 fold enrichment (6-mer frequency, TF over GST control); in the experiment with EHF, 1.51 fold enrichment (6-mer frequency, TF over GST control). Further, the binding signal with SPI1 is 1.28 fold enrichment (6-mer frequency, TF over GST control); in the experiment with SPIB, 1.52 fold enrichment (6-mer frequency, TF over GST control); with ELK3, 1.49 fold enrichment (6-mer frequency, TF over GST control).

As for TGGTAA, the binding signal was 1.28 fold enrichment (6-mer frequency, TF over GST control) with FLI1; 1.33 fold enrichment (6-mer frequency, TF over GST control) in the experiment with ELK1; 1.32 fold enrichment (6-mer frequency, TF over GST control) with GABPA; 1.28 fold enrichment (6-mer frequency, TF over GST control) in the experiment with ERG; 1.28 fold enrichment (6-mer frequency, TF over GST control) with ELF1; 1.37 fold enrichment (6-mer frequency, TF over GST control) with EHF. Besides, the binding signal with SPI1 is 1.28 fold enrichment (6-mer frequency, TF over GST control); with SPIB it was 1.4 fold enrichment (6-mer frequency, TF over GST control); in the experiment with ELK3, 1.32 fold enrichment (6-mer frequency, TF over GST control).
